# Reference: PubChem BioAssay AID1259420 (Broad Institute, 2018)
# Among all 1,000 compounds or so, about 250 (25%) were called active. About 31% were inconclusive and are not listed. Not all results are given here. Potency and affinity values are given separately. A number with no mark means an inactive call. The rule behind the calls is not given here.
# Assay: T. gondii intracellular growth, IFN-gamma absent, dose response, cell-based (AID 1259420);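 note: host cells were HeLa; final incubation lasted 72 hours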
# Conditions: Toxoplasma gondii growth in host cells, no IFN-gamma
compound,measurement,setting,value
Cc1ccc(-c2cc(O)c3c(c2)CN(C(=O)CCN2CCCO2)CCO3)s1,max activity,at 19.5 µM unless noted,12.4% [at 10 µM]
N#Cc1ccc(-c2ccc([C@@H]3[C@@H](CO)N4C(=O)CNC[C@H]34)cc2)cc1,max activity,at 19.5 µM unless noted,33.8%
O=C1CNC[C@@H]2[C@H](c3ccc(C#Cc4cccnc4)cc3)[C@H](CO)N12,max activity,at 19.5 µM unless noted,16.3%
O=S1(=O)c2ccccc2C2(CCN(CC3CC3)C2)N1Cc1ccc(F)cc1 (configuration not stated),max activity,at 19.5 µM unless noted,13.7%
CN(Cc1ccccn1)C(=O)C1=NOC2(CCN(S(=O)(=O)c3cccc(F)c3)C2)C1 (configuration not stated),max activity,at 19.5 µM unless noted,-20.7% [at 10 µM]
CC(C)n1c(C(=O)Nc2cccc(F)c2)nc2c1CCN(Cc1ccccc1)C2,max activity,at 19.5 µM unless noted,-15.6% [at 10 µM]
CCC(=O)N1CC(=O)N2[C@H](CO)[C@H](c3ccc(C#CCC(C)C)cc3)[C@H]2C1,max activity,at 19.5 µM unless noted,13.7%
O=C1CNC[C@@H]2[C@H](c3ccc(C#Cc4cccnc4)cc3)[C@@H](CO)N12,max activity,at 19.5 µM unless noted,-12.5% [at 0.16 µM]
COC1CCCC(C(=O)N2CCC3(CC2)C(=O)Nc2ccc(-c4ccc(C(C)=O)cc4)cc23)C1 (configuration not stated),max activity,at 19.5 µM unless noted,-15.4% [at 10 µM]
CC(C)CC#Cc1ccc([C@H]2[C@@H](CO)N3C(=O)CN(C(=O)c4cccc(F)c4)C[C@H]23)cc1,max activity,at 19.5 µM unless noted,19.6%
CC(C)CC#Cc1ccc([C@H]2[C@H]3CN(C(=O)Nc4cc(F)ccc4F)CC(=O)N3[C@H]2CO)cc1,max activity,at 19.5 µM unless noted,31.4%
CC(C)CC#Cc1ccc([C@@H]2[C@H](CO)N3C(=O)CN(C(=O)c4cccc(F)c4)C[C@@H]23)cc1,max activity,at 19.5 µM unless noted,12.3% [at 1.2 µM]
CC(C)CC#Cc1ccc([C@H]2[C@@H](CO)N3C(=O)CN(C(=O)Nc4cc(F)ccc4F)C[C@H]23)cc1,max activity,at 19.5 µM unless noted,17.1%
COc1ccc(CN2CCC3(CC(n4cnnc4)CO3)C2)cc1 (configuration not stated),max activity,at 19.5 µM unless noted,41.3%
O=C(Cc1cccnc1)N1CC(=O)N2[C@H](CO)[C@H](c3ccc(C#CC4CCCCC4)cc3)[C@@H]2C1,max activity,at 10 µM,-8.18%
same,max activity,at 19.5 µM,7.75%
O=C(CC(F)(F)F)N1C[C@@H]2[C@H](c3ccccc31)[C@H](CO)N2CC1CCOCC1,max activity,at 19.5 µM unless noted,-6.58% [at 5 µM]
CN(C)C(=O)c1ccc(-c2ccc([C@H]3[C@H](CO)N4C(=O)CN(C(=O)CC5CC5)C[C@@H]34)cc2)cc1,max activity,at 19.5 µM unless noted,-9.43% [at 0.3 µM]
O=C(C1CCCCC1)N1[C@H](CO)[C@@H]2c3ccccc3N(S(=O)(=O)c3ccccc3)C[C@@H]21,max activity,at 19.5 µM unless noted,10.6% [at 5 µM]
CN(C)C(=O)c1cccc(-c2ccc(C3[C@H]4CNC[C@@H]3N4Cc3ccccc3C(F)(F)F)cc2)c1 (some centres not stated),max activity,at 19.5 µM unless noted,-11.4%
COc1ccc(C#Cc2ccc3c(c2)[C@H]2[C@H](CCN2C(=O)c2cnccn2)[C@H](CO)N3)cc1,max activity,at 19.5 µM unless noted,21.9%
COCC(=O)N1CC(=O)N2[C@H](CO)[C@@H](c3ccc(-c4ccncc4)cc3)[C@H]2C1,max activity,at 19.5 µM unless noted,9.86% [at 2.6 µM]
CC(C)c1ccc(C(=O)N=C(N)N)cc1S(C)(=O)=O,max activity,at 19.5 µM unless noted,-6.61% [at 10 µM]
O=C1CNC[C@H]2[C@@H](c3ccc(C#Cc4cccnc4)cc3)[C@@H](CO)N12,max activity,at 19.5 µM unless noted,-4.61% [at 1.2 µM]
NCCCCCCNS(=O)(=O)c1ccc2c(Cl)cccc2c1,max activity,at 19.5 µM unless noted,-5.19% [at 10 µM]
NC(=O)CN1CCOCCOCCN(CC(N)=O)CCOCC1,max activity,at 19.5 µM unless noted,5.9% [at 5 µM]
COCCN(CCOC)C(=O)c1cc2c(c3ccccc3n2CC2CC2)n1-c1ncccn1,max activity,at 19.5 µM unless noted,18%
CN(C)S(=O)(=O)N1C[C@@H]2CN(Cc3ccoc3)CCO[C@H]2C1,max activity,at 19.5 µM unless noted,-18.6%
COC[C@H]1CN(C)C[C@]12CCN(C(=O)c1cc3ccccc3s1)C2,max activity,at 19.5 µM unless noted,11.6%
CCN1[C@@H]2CCN(C(=O)CC3CC3)CC[C@@H]2Oc2ccccc2S1(=O)=O,max activity,at 19.5 µM unless noted,19.2% [at 1.2 µM]
O=S1(=O)c2ccccc2OCC2(CCN(Cc3ccccc3)CC2)CN1CC1CC1,max activity,at 19.5 µM unless noted,19.2%
O=C(NCc1cncc2c1CCN(Cc1cccc(F)c1)C2)C1CC1,max activity,at 5 µM,9.94%
same,max activity,at 19.5 µM,14%
CC(=O)N1CCN(C(C)C)C(c2nnc3ccc(C(=O)N4CCCC4)cn23)C1 (configuration not stated),max activity,at 19.5 µM unless noted,-12.1% [at 10 µM]
COc1ccccc1-c1ccc2c(c1)[C@H]1[C@H](CCN1Cc1ccccc1F)[C@@H](CO)N2,max activity,at 19.5 µM unless noted,20.2%
Cc1cccc(S(=O)(=O)N2CC[C@@H]3[C@@H](CO)Nc4ccc(-c5ccccc5F)cc4[C@@H]32)c1,max activity,at 19.5 µM unless noted,-19% [at 0.6 µM]
O=S(=O)(c1cccc(F)c1)N1CC[C@@H]2[C@H]1c1cc(Br)ccc1N[C@@H]2CO,max activity,at 19.5 µM unless noted,7.04%
COc1ccccc1-c1ccc2c(c1)[C@H]1[C@H](CCN1S(=O)(=O)c1ccc(C)cc1)[C@@H](CO)N2,max activity,at 19.5 µM unless noted,21.4%
CCC(=O)N1CC[C@@H]2[C@H]1c1cc(C#Cc3ccccc3F)ccc1N[C@@H]2CO,max activity,at 19.5 µM unless noted,-12.6%
COC[C@]12CCC[C@@H]1CN(S(=O)(=O)c1cccc(OC)c1)C2,max activity,at 19.5 µM unless noted,17.2%
CN(C)CCN1CCC2(CCCN(C(=O)C3CCOC3)C2)C1=O (configuration not stated),max activity,at 19.5 µM unless noted,31.3%
COCC1CN(C(=O)c2ccccc2F)Cc2cnn(CC3CC3)c21 (configuration not stated),max activity,at 19.5 µM unless noted,-15.3% [at 10 µM]
Cc1ccccc1-c1ccc([C@@H]2[C@@H](CO)N3C(=O)CN(C(=O)c4ccncc4)C[C@@H]23)cc1,max activity,at 19.5 µM unless noted,15% [at 0.16 µM]
COc1ccccc1S(=O)(=O)N1CC[C@H]2[C@H](CO)Nc3ccc(-c4ccc(C#N)cc4)cc3[C@H]21,max activity,at 19.5 µM unless noted,19% [at 21 µM]
c1cc(-c2nccn2CCn2ccnc2)ccn1,max activity,at 19.5 µM unless noted,7.6% [at 0.16 µM]
O=C(Nc1ccccc1)c1ncn2c1CN(CC1CC1)S(=O)(=O)c1ccccc1-2,max activity,at 19.5 µM unless noted,-5.31% [at 1.2 µM]
O=C(NCc1ccccc1)c1cc(-c2cnc(N3CCCC3)nc2)cn1CC1CC1,max activity,at 19.5 µM unless noted,-17.4% [at 10 µM]
